Our source for the AC50 and outcome values is PubChem BioAssay (EPA / NIEHS).

Each structure is given as a SMILES string. “And” between values parts separate entries of the source, which are not always exact repeats. Identical values can stand only once. Records with an inconclusive call do not appear. More than one record can exist for a structure, and the calls need not agree. The source made the active and inactive calls. The calls were made as follows, unless noted: active = hit-call score of the fitted dose curve at least 0.9, where 1 is the maximum; inactive = score below 0.9.

Test [1] can be described thus: CCTE_Deisenroth_AIME_384WELL_CTox_Inactive: Cytotoxicity Assessment (CTOX) in CCTE's 384-well Estrogen Receptor Transactivation Assay without AIME metabolic competence (metabolism negative), Deisenroth Lab (AID 2284039; active = hit-call score of the fitted dose curve at least 0.9, where 1 is the maximum;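 also: cell viability via live-cell protease substrate cleaved to fluorescent probe; cells exposed 24 h to medium preincubated 2 h with alginate-water beads without S9; loss of fluorescence signal means loss of viability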). Summed up:
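Fluorescent protease-substrate viability readout after 24 h exposure of VM7Luc4E2 cells to conditioned medium. Chemicals (0.002–200 uM) first sat 2 h over alginate-water beads, no S9. Data fitted bidirectionally, loss of signal meaning viability loss.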

In test [2] the target is Estrogen receptor (Homo sapiens) (UniProt P03372). The test is described as follows: CCTE_Deisenroth_AIME_384WELL_LUC_Shift: CCTE's 384-well Estrogen Receptor Transactivation Assay with AIME metabolic competence data shift (ERTA luciferase; difference in metabolism positive and negative), Deisenroth Lab (AID 2284041).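 Also: shift is response with S9 minus without S9 so positive means metabolism raised ER signal.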 Summed up:
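Here, parent compounds undergo 2 h phase I metabolism by PB/BNF-induced rat S9 before 24 h transactivation in VM7Luc4E2 cells; the curve models S9-positive minus S9-negative response over a 10-point series.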

Test [3] in a line: CCTE_Shafer_MEA_dev_burst_rate: CCTE's Neural Network Formation Assay for Burst Rate, Shafer Lab (AID 2284042).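 As to AC50: potency for loss of burst rate below DMSO control.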 Summed up: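 Exposure ran continuously over 12 days of network development in rat cortical cultures, with compound refreshed during full media changes on DIV 5 and 9. Single-electrode bursts per recording time, well-mean over active electrodes, trapezoidal AUC across days 5–12, fitted downward relative to DMSO.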

Test [4] is described as follows: CCTE_Shafer_MEA_dev_bursting_electrodes_number: CCTE's Neural Network Formation Assay for Number of Bursting Electrodes, Shafer Lab (AID 2284043; active = hit-call score of the fitted dose curve at least 0.9, where 1 is the maximum;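 as to AC50: potency is for loss of bursting electrodes relative to DMSO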). The method in brief: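 Primary rat cortical neurons were cultured on PEI-coated 48-well MEA plates (16 electrodes/well) and exposed from plating through day 12, with compound renewed at feeds on DIV 5 and 9. Electrodes bursting ≥1 per 2 min were counted on DIV 5, 7, 9, 12; trapezoidal AUC taken.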

The nature of test [5]: CCTE_Shafer_MEA_dev_interburst_interval_mean: CCTE's Neural Network Formation Assay for Mean Interburst Interval, Shafer Lab (AID 2284046).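 Also: curve fitted for decrease in interburst interval relative to DMSO.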 The method in brief: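 Primary rat cortical neurons on PEI-coated 48-well MEA plates (laminin added with cells at plating) (16 electrodes/well), exposed from plating day 0 with renewal at DIV 5 and 9. Mean inter-burst interval averaged over bursting electrodes, AUC across days 5, 7, 9, 12; DMSO baseline.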

Test [6] is described as follows: CCTE_Shafer_MEA_dev_inter_network_spike_interval_mean: CCTE's Neural Network Formation Assay for Mean Inter-network Spike Interval, Shafer Lab (AID 2284047).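 As to AC50: potency for a decrease in mean inter-network spike interval below DMSO.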 The method in brief: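 Mean time between consecutive network-spike peaks, recorded extracellularly (adaptive spike detection) on DIV 5, 7, 9 and 12, summarized as trapezoidal AUC. Rat cortical cultures on MEAs dosed continuously days 0–12, re-dosed at feeds; loss-of-signal fit relative to DMSO.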

Test [7] is described as follows: CCTE_Shafer_MEA_dev_network_spike_number: CCTE's Neural Network Formation Assay for Number of Network Spikes, Shafer Lab (AID 2284048).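 Also: synchronized bursts across electrodes counted on days 5 7 9 12 and integrated as AUC.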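 As to AC50: fit as a loss of signal meaning fewer network spikes than DMSO.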 Summed up: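 Primary rat cortical neurons were seeded at 1.5 x 10^5 cells/well on PEI-coated 16-electrode MEA wells with laminin, exposed from plating day 0, compound renewed at DIV 5 and 9. Network spikes were recorded on days 5, 7, 9, 12 and summarized as trapezoidal AUC versus DMSO.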

A short description of test [8]: CCTE_Shafer_MEA_dev_network_spike_peak: CCTE's Neural Network Formation Assay for Mean Number of Electrodes in Network Spike, Shafer Lab (AID 2284049).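 As to AC50: fitted for loss of signal meaning fewer electrodes in network spikes than DMSO.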 Summed up:
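Continuous 12-day exposure of rat cortical cultures, starting at plating, on MEA plates. Endpoint: electrodes participating in network-spike peaks, AUC across DIV 5–12, DMSO as negative control.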

Test [9] is described as follows: CCTE_Shafer_MEA_dev_spike_duration_mean: CCTE's Neural Network Formation Assay for Mean Spike Duration, Shafer Lab (AID 2284051).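 Also: mean network spike duration pooled as area under curve over DIV 5 to 12 recordings.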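 As to AC50: potency for a decrease in mean network spike duration versus DMSO.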 Summed up:
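Spontaneous activity was recorded on days 5, 7, 9 and 12 from rat cortical cultures grown on microelectrode arrays and dosed continuously from day 0, with media and compound renewed after the DIV 5 and 9 recordings. Network-spike duration was collapsed by area under the curve.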

Test [10] in a line: CCTE_Shafer_MEA_dev_per_network_spike_spike_number_mean: CCTE's Neural Network Formation Assay for Mean Number of Spikes in a Network Spike, Shafer Lab (AID 2284053).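 As to AC50: fitted as decrease in spikes per network spike relative to DMSO.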 The method in brief: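 Mean spike count within each network spike, taken in a 0.05 s window at its peak, was recorded on days 5, 7, 9 and 12 and integrated as trapezoidal area under the curve. Rat cortical cultures on MEA plates received continuous compound from day 0, refreshed at medium changes on DIV 5 and 9.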

Test [11] is described as follows: CCTE_Shafer_MEA_dev_per_network_spike_spike_percent: CCTE's Neural Network Formation Assay for Percent of Spikes in a Network Spike, Shafer Lab (AID 2284054). Summed up: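 Primary rat cortical neurons on 16-electrode MEA wells (PEI-coated, laminin at plating), exposed from day 0 with renewal at DIV 5 and 9; spikes within 0.05 s of network-spike peaks over total spikes, AUC across days 5, 7, 9, 12.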

Test [12] in a line: UKN5_HCS_SBAD2_cell_viability: Viability Assessment in the University of Konstanz (UKN) Leist Lab Neurite Outgrowth Assay in human iPSC-derived immature Dorsal Root Ganglia Neurons (UKN5) (AID 2284056). Summed up:
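iPSC-derived immature peripheral neurons (SBAD2) seeded on Matrigel with CHIR99021, SU5402 and DAPT, dosed 1 h later for 24 h. Viability from Hoechst H-33342 and calcein-AM live staining, high-content imaging; bidirectional fit versus DMSO.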

A short description of test [13]: CCTE_Shafer_MEA_acute_AB: CCTE's Alamar Blue Assay for Cytotoxicity in the Neural Acute Assay, Shafer Lab (AID 2284069; active = hit-call score of the fitted dose curve at least 0.9, where 1 is the maximum;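 also: active compounds lower the viability signal compared with DMSO wells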). The method in brief: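 Resazurin reduction (CellTiter Blue, 1:6 in fresh medium) read at ex 544/em 590 nm marks viability loss relative to DMSO. Cells: primary rat cortical neuron networks on microelectrode arrays, treated after baseline recording at 13 or 15 days in vitro.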

A short description of test [14]: UKN5_HCS_SBAD2_neurite_outgrowth: University of Konstanz (UKN) Leist Lab Neurite Outgrowth Assay in human iPSC-derived immature Dorsal Root Ganglia Neurons (UKN5) (AID 2284070). As to conditions: actives raise or lower the signal. Summed up: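 Read-out: calcein-AM-stained neurite area by high-content imaging, Hoechst H-33342 for viability, after 24 h exposure of iPSC-derived immature dorsal root ganglia neurons. Activity fitted in both directions relative to DMSO baseline.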

Test [15] can be described thus: CCTE_Shafer_MEA_dev_AB: CCTE's Alamar Blue Assay for Cytotoxicity in the Neural Network Formation Assay, Shafer Lab (AID 2284083; active = hit-call score of the fitted dose curve at least 0.9, where 1 is the maximum;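 also: resazurin reduction fluorescence as viability of cultured neurons; twelve days of exposure from plating with re-dosing on DIV 5 and 9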). Summed up:
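Resazurin fluorescence, relative to DMSO, gauges viability after twelve days of exposure that began at plating of rat cortical neurons (1.5 x 10^5 cells/well, 48-well MEA); treatment renewed with full medium exchange on DIV 5 and 9.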
On the technique in general: Resazurin is reduced to fluorescent resorufin, in cell work by metabolically active cells.

The nature of test [16]: CCTE_Shafer_MEA_acute_LDH: CCTE's Lactate Dehydrogenase Assay for Cytotoxicity in the Neural Acute Assay, Shafer Lab (AID 2284086; active = hit-call score of the fitted dose curve at least 0.9, where 1 is the maximum;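 also: active means LDH release rises above DMSO vehicle level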). The method in brief:
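Rat cortical neurons cultured on microelectrode arrays; baseline 40-min recording, compound added, second 40-min recording; medium then sampled for released LDH (colorimetric kit, 490 nm). DMSO = negative control.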

Test [17] can be described thus: CCTE_Shafer_MEA_dev_mutual_information_norm: CCTE's Neural Network Formation Assay for Mutual Information Normalization, Shafer Lab (AID 2284091).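 As to AC50: mutual information between electrodes summarised as area under curve across four recording days; potency is for a decrease in mutual information relative to DMSO.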 Summed up: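 Rat cortical cultures, 48-well MEA, continuous exposure DIV 0–12 with full media/compound change DIV 5 and 9. Readout: inter-electrode mutual information, AxIS adaptive spike detection; AUC across DIV 5/7/9/12 recordings; DMSO baseline, negative fitting direction.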

A short description of test [18]: CCTE_Shafer_MEA_dev_active_electrodes_number: CCTE's Neural Network Formation Assay for Number of Active Electrodes, Shafer Lab (AID 2284040; active = hit-call score of the fitted dose curve at least 0.9, where 1 is the maximum;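 as to AC50: potency for loss of active electrodes versus DMSO so lower counts are hits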). Summed up: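 Primary rat cortical neurons on 16-electrode MEA wells, exposed from day 0 through day 12 with compound renewed at DIV 5 and 9 feeds. Active electrodes (mean firing ≥5 spikes/min) counted at DIV 5, 7, 9, 12; trapezoidal AUC across days, loss-of-signal versus DMSO.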

In test [19] the test system is DIO2 (gene 1734). Put plainly: CCTE_GLTED_hDIO2: CCTE's human Deiodinase 2 (DIO2) Inhibition Assay, Great Lakes Toxicology and Ecology Division (GLTED) Lab (AID 2284050; active = hit-call score of the fitted dose curve at least 0.9, where 1 is the maximum). Summed up:
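hDIO2 enzyme + test chem, 3 h → free iodide from substrate; step 2: Sandell-Kolthoff (Ce IV reduction by As, iodide-catalysed), spectrophotometric read. Triplicate plates; DMSO = baseline.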

Test [20] has as its system DIO3 (gene 1735). Put plainly: CCTE_GLTED_hDIO3: CCTE's human Deiodinase 3 (DIO3) Inhibition Assay, Great Lakes Toxicology and Ecology Division (GLTED) Lab (AID 2284055; active = hit-call score of the fitted dose curve at least 0.9, where 1 is the maximum;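 also: potency is for inhibition seen as loss of released iodide signal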). The method in brief: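 Absorbance from the Sandell-Kolthoff reaction reports iodide released by human DIO3 during a 3-hour incubation with chemical. Inhibition scored as signal loss against DMSO controls.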

Chain of Estrogen receptor (Homo sapiens) (P03372 whole entry, looked up): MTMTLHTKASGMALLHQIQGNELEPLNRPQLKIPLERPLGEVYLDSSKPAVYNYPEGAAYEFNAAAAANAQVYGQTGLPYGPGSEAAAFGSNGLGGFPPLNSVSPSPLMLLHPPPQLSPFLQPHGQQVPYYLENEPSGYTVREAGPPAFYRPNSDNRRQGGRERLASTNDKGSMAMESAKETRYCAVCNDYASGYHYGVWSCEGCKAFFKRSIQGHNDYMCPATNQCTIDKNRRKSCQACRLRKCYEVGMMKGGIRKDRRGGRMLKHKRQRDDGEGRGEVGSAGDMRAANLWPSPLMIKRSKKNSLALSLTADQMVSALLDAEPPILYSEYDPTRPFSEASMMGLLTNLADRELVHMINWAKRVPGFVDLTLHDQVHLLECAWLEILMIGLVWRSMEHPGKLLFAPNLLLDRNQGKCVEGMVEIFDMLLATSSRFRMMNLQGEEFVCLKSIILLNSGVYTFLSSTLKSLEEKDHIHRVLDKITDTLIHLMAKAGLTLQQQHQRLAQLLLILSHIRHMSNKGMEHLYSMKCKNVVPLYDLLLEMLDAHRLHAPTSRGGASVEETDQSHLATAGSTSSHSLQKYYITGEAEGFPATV

One may read the AC50 as the midpoint of the concentration-response curve, whichever way the signal moves. Consider `COP(=S)(OC)SCn1nnc2ccccc2c1=O`, for which the AC50 is 100 µM (active) in test [1]; 15 µM (active) in test [8]; 27.2 µM (active) in test [9]; 24.9 µM (active) in test [10]; 4.18 µM (active) in test [11]; 47.2 µM (active) in [12]. Moreover, the results for the AC50 in [14], in [15] and in test [17] were 35.1 µM (active), 26.2 µM (active) and 4.99 nM (active), respectively. For the same compound, the result in test [2], in [3], in [4], in test [5], in test [6] and in [7] was inactive. Further, the outcome in [13] and in [16] was inactive.

`CCOP(=O)(OCC)Oc1nc(Cl)c(Cl)cc1Cl`: the half-maximal activity concentration (AC50) in [18] was 904 nM (active) and 8.09 µM (active); in [4], 852 nM (active) and 6.59 µM (active); in [7], 2.98 µM (active); in [8], 3.32 µM (active) and 9.79 µM (active); in test [9] it was 5.13 µM (active) and 2.98 µM (active); in test [10], 3.09 µM (active) and 15 µM (active). Moreover, the AC50 in [11] was 7.07 µM (active); in test [12], 18.3 µM (active); in test [14] it was 14.6 µM (active); in test [15], 9.43 µM (active) and 334 nM (active); in test [17] it was 872 nM (active) and 2.17 µM (active). The compound was classed as inactive in [18], in test [2], in [3], in test [5], in test [6] and in test [7]. Moreover, the compound was classed as inactive in test [8], in test [9], in test [10], in test [11], in [13] and in test [15]. The result in [16] and in [17] was inactive.

Regarding `CCSC(=O)N1CCCCCC1`, the compound was called inactive in [1], in test [2], in test [3], in test [5], in [6] and in test [7]. Further, the result in test [8], in test [9], in test [10], in [11], in [15] and in test [17] was inactive. In addition, the AC50 in test [18] is 3.42 µM (active); in test [4], 1.93 µM (active); in test [8], 5.75 µM (active).

With `COC(=O)NC(=S)Nc1ccccc1NC(=S)NC(=O)OC`, the outcome in [1] and in test [2] was inactive.

Take `CO/N=C(/C1=NOCCO1)c1ccccc1Oc1ncnc(Oc2ccccc2Cl)c1F`: the AC50 in test [1] was 15.3 µM (active); in test [18], 1.2 µM (active) and 1.05 µM (active); in test [3] it was 789 nM (active) and 637 nM (active); in test [4] it was 968 nM (active) and 1.02 µM (active); in test [5] it was 2.3 µM (active) and 1.29 µM (active); in test [6], 0.52 µM (active). The AC50 in test [7] is 527 nM (active) and 449 nM (active); in test [8], 1.27 µM (active) and 723 nM (active); in [9], 856 nM (active) and 904 nM (active); in test [10], 854 nM (active) and 756 nM (active); in test [11], 1.52 µM (active) and 801 nM (active); in test [20], 15.9 µM (active). Besides, the AC50 in test [15] was 1.47 µM (active) and 2.27 µM (active); in test [17], 401 nM (active) and 924 nM (active). In addition, the outcome in test [2], in test [6], in [19] and in test [13] was inactive.

Take `CCOc1nc(F)cc2nc(S(=O)(=O)Nc3c(Cl)cccc3Cl)nn12`: the AC50 in [1] was 146 µM (active). In addition, the outcome in test [2] and in test [13] was inactive.

Consider `COP(=S)(OC)Oc1ccc([N+](=O)[O-])c(C)c1`, for which the result in [1], in [18], in test [2], in test [3], in test [4] and in test [5] was inactive. Moreover, the result in test [6], in test [7], in [8], in test [9], in test [10] and in test [11] was inactive. Moreover, the result in test [15] and in test [17] was inactive.

Consider `COC(=O)N(C(=O)N1CO[C@@]2(C(=O)OC)Cc3cc(Cl)ccc3C2=N1)c1ccc(OC(F)(F)F)cc1`, for which the compound was classed as inactive in [1], in [2], in test [3], in test [5], in test [6] and in test [7]. The outcome in [10], in test [16] and in [17] was inactive. The AC50 in [18] was 21.2 µM (active); in test [4], 15 µM (active); in [8] it was 25.9 µM (active); in test [9], 15 µM (active); in test [11], 15 µM (active); in test [15], 2.98 µM (active).
